Assay results: PubChem BioAssay (NCATS)
Results filed as inconclusive are left out. The source made the active and inactive calls. Calls come from the whole dose curve; as a rule, active = well fitted inhibition curve with a large enough effect; inconclusive = small, poorly fitted or top-dose-only effect; inactive = flat fitted curve, though single readings scatter.

Tests used:
Dd2 = test: qHTS profiling for inhibitors of Plasmodium falciparum proliferation (AID 504749);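 note: 0% = DMSO vehicle and full inhibition = artemisinin control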; conditions: P. falciparum in erythrocytes, SYBR Green DNA, 72 h; series mostly up to 28.7 µM
Procedure, shortened: (§1)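 In a 72 h erythrocytic culture (37 C, humidified, 5% CO2) at 2.5% hematocrit and 0.3% starting parasitemia, compounds were tested; SYBR Green I in detergent lysis buffer stained parasite DNA overnight.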

ECU = test: as above; conditions: P. falciparum in erythrocytes, SYBR Green DNA, 72 h; series mostly up to 28.7 µM
Procedure, shortened: as §1

FAB9 = test: as above; conditions: P. falciparum in erythrocytes, SYBR Green DNA, 72 h; series mostly up to 28.7 µM
Procedure, shortened: as §1

GB4 = test: as above; conditions: P. falciparum in erythrocytes, SYBR Green DNA, 72 h; series mostly up to 28.7 µM
Procedure, shortened: as §1

HB3 = test: as above; conditions: P. falciparum in erythrocytes, SYBR Green DNA, 72 h; series mostly up to 28.7 µM
Procedure, shortened: as §1

ICS = test: as above; conditions: P. falciparum in erythrocytes, SYBR Green DNA, 72 h; series mostly up to 28.7 µM
Procedure, shortened: as §1

JCK = test: as above; conditions: P. falciparum in erythrocytes, SYBR Green DNA, 72 h; series mostly up to 28.7 µM
Procedure, shortened: as §1

N140 = test: as above; conditions: P. falciparum in erythrocytes, SYBR Green DNA, 72 h; series mostly up to 28.7 µM
Procedure, shortened: as §1

P93_24 = test: as above; conditions: P. falciparum in erythrocytes, SYBR Green DNA, 72 h; series mostly up to 28.7 µM
Procedure, shortened: as §1

P94_40 = test: as above; conditions: P. falciparum in erythrocytes, SYBR Green DNA, 72 h; series mostly up to 28.7 µM
Procedure, shortened: as §1

PAD = test: as above; conditions: P. falciparum in erythrocytes, SYBR Green DNA, 72 h; series mostly up to 28.7 µM
Procedure, shortened: as §1

PC15 = test: as above; conditions: P. falciparum in erythrocytes, SYBR Green DNA, 72 h; series mostly up to 28.7 µM
Procedure, shortened: as §1

PC26 = test: as above; conditions: P. falciparum in erythrocytes, SYBR Green DNA, 72 h; series mostly up to 28.7 µM
Procedure, shortened: as §1

PC49 = test: as above; conditions: P. falciparum in erythrocytes, SYBR Green DNA, 72 h; series mostly up to 28.7 µM
Procedure, shortened: as §1

SC27B = test: as above; conditions: P. falciparum in erythrocytes, SYBR Green DNA, 72 h; series mostly up to 28.7 µM
Procedure, shortened: as §1

TAB109 = test: as above; conditions: P. falciparum in erythrocytes, SYBR Green DNA, 72 h; series mostly up to 28.7 µM
Procedure, shortened: as §1

TAB113 = test: as above; conditions: P. falciparum in erythrocytes, SYBR Green DNA, 72 h; series mostly up to 28.7 µM
Procedure, shortened: as §1

TAB165 = test: as above; conditions: P. falciparum in erythrocytes, SYBR Green DNA, 72 h; series mostly up to 28.7 µM
Procedure, shortened: as §1

W2 = test: as above; conditions: P. falciparum in erythrocytes, SYBR Green DNA, 72 h; series mostly up to 28.7 µM
Procedure, shortened: as §1

CRL-7250 = normal cell line; test: Cytotoxic Profiling of Annotated Libraries Using Quantitative High-Throughput Screening (AID 1296008); conditions: Five cell lines viability, CellTiter-Glo ATP luminescence, 48-72 h; max response: stronger effect = lower value; for max response: % is set by controls: 0 for no effect and ±100 for the full control effect
Procedure, shortened: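 Cytotoxicity was measured as CellTiter-Glo ATP luminescence, read after 10 min at room temperature. Compound treatment of the cells lasted 48 or 72 hr at 37 degrees Celsius in a qHTS format.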
Note: nearly all actives have a fitted effect of over 60% in size.

CC(=O)Oc1cc(C(C)C)c(OCCN(C)C)cc1C
inactive: Potency (Dd2) | Potency (ECU) | Potency (FAB9) | Potency (GB4) | Potency (HB3) | Potency (ICS) | Potency (JCK) | Potency (N140) | Potency (P93_24) | Potency (P94_40) | Potency (PAD) | Potency (PC15) | Potency (PC26) | Potency (PC49) | Potency (SC27B) | Potency (TAB109) | Potency (TAB113) | Potency (TAB165) | Potency (W2) | max response (CRL-7250) -7.06%

O=c1[nH]c(=O)n([C@H]2C[C@H](O)[C@@H](CO)O2)cc1Br
inactive: Potency (Dd2) | Potency (ECU) | Potency (FAB9) | Potency (GB4) | Potency (HB3) | Potency (ICS) | Potency (JCK) | Potency (N140) | Potency (P93_24) | Potency (P94_40) | Potency (PAD) | Potency (PC15) | Potency (PC26) | Potency (PC49) | Potency (SC27B) | Potency (TAB109) | Potency (TAB113) | Potency (TAB165) | Potency (W2) | max response (CRL-7250) 0.0744%

CC(C)(Oc1ccc(CCNC(=O)c2ccc(Cl)cc2)cc1)C(=O)O
inactive: Potency (Dd2) | Potency (ECU) | Potency (FAB9) | Potency (GB4) | Potency (HB3) | Potency (ICS) | Potency (JCK) | Potency (N140) | Potency (P93_24) | Potency (P94_40) | Potency (PAD) | Potency (PC15) | Potency (PC49) | Potency (SC27B) | Potency (TAB109) | Potency (TAB113) | Potency (TAB165) | Potency (W2) | max response (CRL-7250) -10.1%

CCN1CCC[C@H]1CNC(=O)c1c(O)c(Cl)cc(Cl)c1OC
inactive: Potency (Dd2) | Potency (ECU) | Potency (FAB9) | Potency (GB4) | Potency (HB3) | Potency (ICS) | Potency (JCK) | Potency (N140) | Potency (P93_24) | Potency (P94_40) | Potency (PAD) | Potency (PC15) | Potency (PC26) | Potency (PC49) | Potency (SC27B) | Potency (TAB109) | Potency (TAB113) | Potency (TAB165) | Potency (W2) | outcome (CRL-7250)

NCCCNCCSP(=O)(O)O
inactive: Potency (Dd2) | Potency (ECU) | Potency (FAB9) | Potency (GB4) | Potency (HB3) | Potency (ICS) | Potency (JCK) | Potency (N140) | Potency (P93_24) | Potency (P94_40) | Potency (PAD) | Potency (PC15) | Potency (PC26) | Potency (PC49) | Potency (SC27B) | Potency (TAB109) | Potency (TAB113) | Potency (TAB165) | Potency (W2) | outcome (CRL-7250)

CCN(Cc1ccncc1)C(=O)C(CO)c1ccccc1 (centres undefined)
inactive: Potency (Dd2) | Potency (ECU) | Potency (FAB9) | Potency (GB4) | Potency (HB3) | Potency (ICS) | Potency (JCK) | Potency (N140) | Potency (P93_24) | Potency (P94_40) | Potency (PAD) | Potency (PC15) | Potency (PC26) | Potency (PC49) | Potency (SC27B) | Potency (TAB109) | Potency (TAB113) | Potency (TAB165) | Potency (W2) | max response (CRL-7250) -20.8%

Cc1scc2c1N(C(=O)CN1CCN(C)CC1)c1ccccc1NC2=O
inactive: Potency (Dd2) | Potency (ECU) | Potency (FAB9) | Potency (GB4) | Potency (HB3) | Potency (ICS) | Potency (JCK) | Potency (N140) | Potency (P93_24) | Potency (P94_40) | Potency (PAD) | Potency (PC15) | Potency (PC26) | Potency (PC49) | Potency (SC27B) | Potency (TAB109) | Potency (TAB113) | Potency (W2) | max response (CRL-7250) -1.88%

CCCCNc1ccc(C(=O)OCCN(C)C)cc1
inactive: Potency (Dd2) | Potency (ECU) | Potency (FAB9) | Potency (GB4) | Potency (HB3) | Potency (ICS) | Potency (JCK) | Potency (N140) | Potency (P93_24) | Potency (P94_40) | Potency (PAD) | Potency (SC27B) | Potency (TAB109) | Potency (TAB113) | Potency (TAB165) | Potency (W2) | max response (CRL-7250) 3.25%

CCO/C([O-])=N/c1c[n+](N2CCOCC2)no1
inactive: Potency (Dd2) | Potency (ECU) | Potency (FAB9) | Potency (GB4) | Potency (HB3) | Potency (ICS) | Potency (JCK) | Potency (N140) | Potency (P93_24) | Potency (P94_40) | Potency (PAD) | Potency (PC15) | Potency (PC26) | Potency (PC49) | Potency (SC27B) | Potency (TAB109) | Potency (TAB113) | Potency (TAB165) | Potency (W2) | outcome (CRL-7250)

NC(=O)N1c2ccccc2C=Cc2ccccc21
inactive: Potency (Dd2) | Potency (ECU) | Potency (FAB9) | Potency (GB4) | Potency (HB3) | Potency (ICS) | Potency (JCK) | Potency (N140) | Potency (P93_24) | Potency (PAD) | Potency (PC15) | Potency (PC26) | Potency (PC49) | Potency (SC27B) | Potency (TAB109) | Potency (TAB113) | Potency (TAB165) | Potency (W2) | outcome (CRL-7250)

O=C(O)CCCCCCCC(=O)O
inactive: Potency (Dd2) | Potency (ECU) | Potency (FAB9) | Potency (GB4) | Potency (HB3) | Potency (ICS) | Potency (JCK) | Potency (N140) | Potency (P93_24) | Potency (P94_40) | Potency (PAD) | Potency (PC15) | Potency (PC26) | Potency (PC49) | Potency (SC27B) | Potency (TAB109) | Potency (TAB113) | Potency (TAB165) | Potency (W2) | max response (CRL-7250) -17.5%

CCCN(CCC)CCc1cccc2c1CC(=O)N2
inactive: Potency (Dd2) | Potency (ECU) | Potency (FAB9) | Potency (GB4) | Potency (HB3) | Potency (ICS) | Potency (JCK) | Potency (N140) | Potency (P93_24) | Potency (P94_40) | Potency (PAD) | Potency (PC15) | Potency (PC26) | Potency (PC49) | Potency (SC27B) | Potency (TAB109) | Potency (TAB113) | Potency (TAB165) | Potency (W2) | max response (CRL-7250) 1.13%
